Shown are actives, neighbours in structure and some others; about 0.92% of the full set was active somewhere.
APE1 inh: inhibitors of human APE1 endonuclease; P27695; recombinant APE1, TAMRA/BHQ-2 abasic DNA cleavage fluorescence; Potency, µM (doses to about 65.8 µM), for inactives: at the highest dose activity change, negative = inhibition, actives largely listed as inhibitors; 350,000 tested, 0.35% active; AID 2517;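 note: plate controls were vehicle for no effect and reference inhibitor for full effect; nearly all actives have a fitted effect of over 55% in size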
Target sequence (P27695 whole entry, looked up): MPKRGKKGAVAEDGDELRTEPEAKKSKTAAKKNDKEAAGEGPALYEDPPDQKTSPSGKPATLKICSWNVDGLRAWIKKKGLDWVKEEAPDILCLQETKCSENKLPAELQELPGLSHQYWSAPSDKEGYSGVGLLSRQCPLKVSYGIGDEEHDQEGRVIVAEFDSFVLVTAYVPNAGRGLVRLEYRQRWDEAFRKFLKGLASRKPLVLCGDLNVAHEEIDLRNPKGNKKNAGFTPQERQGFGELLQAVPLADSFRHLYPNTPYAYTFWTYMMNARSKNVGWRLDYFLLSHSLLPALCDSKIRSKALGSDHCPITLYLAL
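Measures dequenching upon AP-site incision of a 5'-TAMRA/3'-BHQ-2 THF-containing duplex, 50 nM; human APE1 0.75 nM after 15 min room-temperature exposure to compound; kinetic three-point read at one-minute spacing.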
TDP1 inh: TDP1 (human) enzyme inhibition; recombinant TDP1, AlphaScreen DNA substrate cleavage; Potency, µM (top dose mostly 130 µM), inactives show at the highest dose activity change, negative = inhibition, hits mostly inhibitors; 350,000 tested, 0.28% active; note: % is set by controls: 0 for no effect and ±100 for the full control effect; nearly all actives have a fitted effect of over 40% in size
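Recombinant E. coli-expressed Tdp1 (1 nM) preincubated with compound 15 min at RT, then 5'-biotin/3'-phosphotyrosine-FITC DNA substrate (15 nM) added for 5 min. AlphaScreen beads (10 ug/ml) added, 10 min RT; tyrosine-FITC cleavage read as signal loss.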
BLM helicase inh: blocks DNA unwinding by human BLM helicase | P54132 | recombinant BLM DNA unwinding, fluorescence dequenching | Potency, µM (highest dose often 56.1 µM), for inactives: at the top dose activity change, negative = inhibition, most hits filed as inhibitors | 350,000 tested, 0.2% active | AID 2528;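 note: plate controls were vehicle for no effect and no enzyme for full effect; nearly all actives have a fitted effect of over 35% in size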
RECQ1 helicase: RECQ1 (human) helicase inhibition. 240,000 tested, 0.54% active. RECQ1 DNA unwinding, red fluorescence kinetic read. Potency, µM (series often up to 57.3 µM), without a hit: at the highest dose activity, negative = inhibition, actives largely listed as inhibitors. P46063;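 note: plate controls were vehicle for no effect and no enzyme for full effect; nearly all actives have a fitted effect of over 30% in size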
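RECQ1T1 50 nM; forked duplex (20 bp + 30-nt ss tails) 200 nM, ATP 2 mM final; pH 8.0, 2 mM MgCl2, 2.5 ug/ml poly(dI-dC); 15 min compound preincubation; discontinuous kinetic read over 2 h at RT.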
FEN1 inh-1: inhibitors of human flap endonuclease 1. Recombinant FEN1 flap cleavage, fluorescence, 15 min. P39748. Potency, µM (titrated, usually from 114 µM), for the others: top-dose activity change, negative = inhibition, most hits filed as inhibitors. 390,000 tested, 0.35% active; note: % is set by controls: 0 for no effect and ±100 for the full control effect; nearly all actives have a fitted effect of over 65% in size
Target sequence (P39748 whole entry, looked up): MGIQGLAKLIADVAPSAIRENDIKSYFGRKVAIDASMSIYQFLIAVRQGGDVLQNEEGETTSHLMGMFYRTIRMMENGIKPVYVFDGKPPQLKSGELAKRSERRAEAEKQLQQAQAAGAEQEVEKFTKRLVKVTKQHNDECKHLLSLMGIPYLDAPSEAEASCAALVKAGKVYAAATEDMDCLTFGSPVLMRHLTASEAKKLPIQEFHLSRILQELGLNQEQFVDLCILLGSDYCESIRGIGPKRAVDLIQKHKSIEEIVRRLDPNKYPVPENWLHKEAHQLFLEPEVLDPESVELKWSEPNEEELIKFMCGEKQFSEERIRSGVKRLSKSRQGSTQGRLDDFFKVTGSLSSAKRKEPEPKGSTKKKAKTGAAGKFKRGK
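Reaction started by adding substrate (50 nM final) to 10 nM enzyme after 15 min room-temperature compound preincubation. Reads at 0 and 15 min, with data normalized and fitted to a four-parameter Hill equation.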
FEN1 inh-2: FEN1 inhibition, cherry-pick retest. shares compounds with FEN1 inh-1. Potency, µM, most hits filed as inhibitors. 880 tested, 79% active. FEN1 flap cleavage, TAMRA/BHQ2 fluorogenic DNA substrate; note: nearly all actives have a fitted effect of over 60% in size
Active calls of the source: *; i = inactive; ? = inconclusive; / = not tested or not shown; [ ] = remark or other dose. Calls come from the whole dose curve; as a rule, active = well fitted curve in the direction sought with a large enough effect; inconclusive = small, poorly fitted or top-dose-only effect, or another doubt; inactive = no such curve, though single readings can be large; an effect the other way counts as inactive or inconclusive. Potency is the fitted concentration of half-maximal effect.

SMILES	APE1 inh	TDP1 inh	BLM helicase inh	RECQ1 helicase	FEN1 inh-1	FEN1 inh-2
C=C1c2cccc(OC)c2O[C@H](C(=O)OCC)[C@@H]1CC(CC)CCCC (some centres not stated)	-30.8%	?	-8.3%[75.6 µM]	0.2%[81.1 µM]	-7.1%	/
O=C(NC1=C(Nc2ccc(Cl)cc2)C(=O)c2ccccc2C1=O)c1ccccc1	0.2%	6.7%	-7.5%	0.0%	-4.1%	/
CS(=O)(=O)c1ccc2nc(NC(=O)c3cccc(NS(=O)(=O)c4ccc(F)c(F)c4)c3)sc2c1	8.5%	5.4%	-2.1%	-5.1%	-9.1%	/
COCCNC(=O)c1cc2c(-c3ccc(Cl)cc3)nn(C)c2s1	?	0.0%	-9.5%	-5.5%	?	/
COc1cccc(-c2ccc3ncnc(NCc4cc(C)cs4)c3c2)c1	27.7%	2.1%	/	/	-0.2%	/
O=C(COC(=O)c1ccc([N+](=O)[O-])o1)NC1CCCc2ccccc21 (configuration not stated)	-31.1%	-2.6%	/	/	?	23.9*
COc1cc(C2c3c([nH]c(=O)[nH]c3=O)Nc3ccc4ccccc4c32)cc(OC)c1OC (configuration not stated)	-6.7%	/	25.1µM*	i	28.2µM*	30.1*
COc1ccccc1NC(=O)C(=O)N/N=C/c1cccs1	3.0%	3.5%	-9.4%	2.6%	31.6µM*	30.1*
Oc1ccc(/C=N/N=C(c2ccccc2)c2ccccc2)c(O)c1O	?	1.9%	?	-17.2%	?	47.8*
COc1cc(NS(=O)(=O)c2ccc(NC(=S)NC(=O)/C=C/c3ccco3)cc2)ncn1	?	/	2.6%	i	12.6µM*	60.1*
O=C(OCC(=O)N1CCc2ccccc21)c1ccc([N+](=O)[O-])o1	-28.7%	-0.3%	/	/	?	8.49*
O=C(COC(=O)c1ccc([N+](=O)[O-])o1)NCc1ccc2c(c1)OCO2	-11.7%	-12.1%	/	/	17.8µM*	7.57*
O=[N+]([O-])c1ccc(Nc2nc(NCCN3CCOCC3)nc(Nc3ccc(Cl)cc3)n2)cc1	/	/	/	/	-14.5%	/
CCC(C)NC(=O)c1cc2c(Cl)nc3ccc(C)cc3c2s1 (configuration not stated)	/	1.3%	3.9%	/	-3.6%	/
Cc1cc(C)nc(NN2C(=O)/C(=C/c3ccccc3)SC2=S)n1	0.0%	-7.8%	-1.0%	-6.4%	11.1%	/
COc1ccc2c(C)cc(SCC(=O)Nc3cc(C(N)=O)cc(C(N)=O)c3)nc2c1	0.2%	-2.9%	-26.7%	-23.2%	?	?
COc1ccc2[nH]c(CCc3nc4c(OC)c(OC)ccc4[nH]3)nc2c1OC	/	/	/	/	8.9%	/
CC1(C)CC(N=c2cc(-c3ccccc3)oc3ccc(Cl)cc23)CC(C)(C)N1	-3.1%	2.5%	162.2%	-8.0%	28.2µM*	19*
COc1cccc(C2c3c(ncn(-c4ccccn4)c3=N)Oc3ccc4ccccc4c32)c1 (configuration not stated)	/	-0.1%	/	/	/	/
Cc1ccc(C(=O)CNc2cc(C)ccc2C)cc1	-4.4%	/	3.1%	/	-15.8%	/
CCN1CCN(c2cccc(Nc3nn4c(=O)c5ccccc5nc4s3)c2)CC1	/	/	/	/	/	?
Cc1cc(C)n(Cc2ccc(C(=O)N/N=C/c3ccc(-c4ccc([N+](=O)[O-])cc4)o3)o2)n1	2.67µM*	/	15.8µM*	/	56.2µM*	75.7*
O=c1cc2oc3cc(O)c(O)cc3c(-c3ccccc3[N+](=O)[O-])c-2cc1O	0.134µM*	/	0.708µM*	/	?	?
CN(C)c1ncc2nc(-c3ccccc3)c(=O)n(Cc3ccc(F)cc3)c2n1	-3.4%	/	-3.1%	-10.3%	/	/
COc1ccccc1C(=O)Nc1ccc(C(=O)OCc2cc(=O)n3ccsc3n2)cc1	/	-13.8%	1.1%	/	17.0%	/
SMILES	APE1 inh	TDP1 inh	BLM helicase inh	RECQ1 helicase	FEN1 inh-1	FEN1 inh-2
COc1cc(-c2ccc3ncnc(NCc4nc(C)cs4)c3c2)cc(OC)c1OC	/	/	/	/	/	?
CN(C)c1ccc(C=c2c3ccccc3n3c2c2c([n+]3C)CCCC2)cc1	/	/	/	/	22.4µM*	30.1*
COc1ccc2c(c1)c(/C=C/c1cc[n+](C)cc1)cn2C	-12.5%	/	57.1%	/	?	42.6*
COc1ccc(-c2ccc3c(c2)S(=O)(=O)c2cccc(C(=O)NC4CC4)c2C3=O)cc1OC	4.7%	-10.5%	/	/	-7.1%	/
CCC(=O)N/C(N)=N/c1nc(C)c2cc(OC)ccc2n1	2.0%	2.2%	87.7%	-7.3%	79.4µM*	?
Cc1cc2c(nc1C)CCCN2CC(O)CN1CCCc2nc(C)c(C)cc21	-5.1%[12.4 µM]	6.9%[21 µM]	-10.3%[12.4 µM]	i[11.5 µM]	/	/
CN1/C(=C\C=C2/SC(=S)NC2=O)C(C)(C)c2ccccc21	25.1µM*	6.2%	?	31.6µM*	?	67.5*
CCCCC1=CC2=CC(=O)C(C)(OC(=O)c3cccs3)C(=O)C2=CO1 (configuration not stated)	-5.2%	-1.9%	-13.9%	-17.7%	-20.3%	/
CO[C@H]1COC(=O)C/C=C\[C@H](C)[C@@H](OC)COC(=O)[C@@H](C)NC(=O)C/C=C\[C@@H]1C	2.4%[12.4 µM]	3.7%[21 µM]	-1.1%[12.4 µM]	-0.7%[11.5 µM]	/	/
Cc1c2c(cc3c1[nH]c1ccccc13)C=NCC2	/	/	/	/	50.1µM*	37.9*
Cc1c(C(=O)N2CCN(c3ccccc3)CC2)sc2nc3n(c(=O)c12)CCC3	-14.4%	1.6%	-1.1%	/	-1.6%	/
COc1ccc(-c2nn(-c3ccccc3)cc2/C=C2/SC(=S)N(CCC(=O)O)C2=O)c(C)c1	?	39.8µM*	?	/	?	67.5*
O=C1NC(=Nc2ccccc2Cl)S/C1=C\c1cc([N+](=O)[O-])ccc1O	-10.8%	/	-11.9%	/	?	?
Cc1nc(Nc2ccncc2)c2oc3ccccc3c2n1	-3.2%	4.2%	55.7%	-2.8%	44.7µM*	42.6*
O=C1CCC=C1C(O)CCc1ccccc1 (configuration not stated)	-1.0%	-1.2%	3.4%	9.5%	/	/
Cc1ccc(S(=O)(=O)/N=C2\C=C(Nc3ccc(O)cc3)C(=O)c3ccccc32)cc1	-28.4%	11.3%	/	/	?	/
O=C(O)CSc1cc(NS(=O)(=O)c2cccc([N+](=O)[O-])c2)c2ccccc2c1O	-4.8%	10.3%	17.8µM*	-15.1%	3.16µM*	75.7*
Cc1cccc(NC(=O)CN2C(=O)N/C(=C\c3ccc(-c4cccc(C(=O)O)c4)o3)C2=O)c1	?	/	-1.0%	i	?	75.7*
Cc1ccc(CCN2CC(C(=O)NC3CCCCC3)CC2=O)cc1 (configuration not stated)	15.6%	2.8%	-3.2%	/	2.1%	/
Nc1c(Cl)cc(-c2[nH]c3cc(C(=O)NCCO)ccc3c(=O)c2O)cc1Cl	4.3%	/	-26.8%	/	17.8µM*	30.1*
Cc1ccc(S(=O)(=O)Nc2ccc(O)c(Sc3ncn[nH]3)c2)cc1	-4.2%	-2.5%	-5.1%	23.4%	-9.3%	/
N[C@H](Cn1ccc(=O)n(Cc2ccccc2C(=O)O)c1=O)C(=O)O	-5.3%	3.6%	-1.0%	-10.0%	/	/

From PubChem
